# Test results published in PubChem BioAssay (NCATS).
# Results filed as inconclusive are left out. Values without a mark were called inactive. Activity calls are given as the source filed them. The call rests on the fitted dose curve; in most records, active means well fitted curve in the direction sought with a large enough effect; inconclusive means small, poorly fitted or top-dose-only effect, or another doubt; inactive means no such curve, though single readings can be large; an effect the other way counts as inactive or inconclusive.
# Key:
# [1] = Quantitative High-Throughput drug screen in 47 multiple myeloma cell lines against the NCATS MIPE library collection: ARD_JJKsccE7 cell viability assay (AID 1918929; further: potency means the concentration at half of the fitted maximal effect)
# Method in brief: (§1)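 Luminescent ATP measurement with CellTiter-Glo gives viability, scaled between DMSO-only wells (100%) and media-only wells (0%). Cells, 500 per well, faced library compounds for 48 hours at 37C.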
# [2] = Quantitative High-Throughput drug screen in 47 multiple myeloma cell lines against the NCATS MIPE library collection: KMM1_JCRB cell viability assay (AID 1918960); further: nearly all actives have a fitted effect of over 30% in size; further: potency means the concentration at half of the fitted maximal effect
# Method in brief: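 Myeloma cells, 500 per well, were exposed to MIPE 4.0 drugs by pin transfer for 48 h at 37 °C, 5% CO2. Viability was read as ATP luminescence with CellTiter-Glo, normalised to DMSO-only (100%) and medium-only (0%) wells.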
# [3] = Quantitative High-Throughput drug screen in 47 multiple myeloma cell lines against the NCATS MIPE library collection: KHM11_PLB cell viability assay (AID 1918962); further: nearly all actives have a fitted effect of over 35% in size; further: potency means the concentration at half of the fitted maximal effect
# Method in brief: (§2)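 Inhibition of cell viability is measured here. Each line was plated at 500 cells per well, treated with MIPE 4.0 drugs, kept 48 hours at 37C, then assayed for ATP content by CellTiter-Glo luminescence.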
# [4] = Quantitative High-Throughput drug screen in 47 multiple myeloma cell lines against the NCATS MIPE library collection: JIM3_ECACC cell viability assay (AID 1918963; further: nearly all actives have a fitted effect of over 35% in size; further: potency means the concentration at half of the fitted maximal effect)
# Method in brief: as §2
# [5] = Quantitative High-Throughput drug screen in 47 multiple myeloma cell lines against the NCATS MIPE library collection: H1112_PLB cell viability assay (AID 1918967; further: nearly all actives have a fitted effect of over 30% in size; further: potency means the concentration at half of the fitted maximal effect)
# Method in brief: as §1
# [6] = Quantitative High-Throughput drug screen in 47 multiple myeloma cell lines against the NCATS MIPE library collection: KMS27_JCRB cell viability assay (AID 1918970); details: KMS27 myeloma cells, CellTiter-Glo ATP viability, 48 h; viability (% of DMSO): at 45.8 µM (top of the series); further: nearly all actives have a fitted effect of over 30% in size; further: potency means the concentration at half of the fitted maximal effect
# Method in brief: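 Myeloma cells (500 per well) were exposed to MIPE 4.0 compounds for 48 h at 37 °C, 5% CO2; viability was read as ATP luminescence with CellTiter-Glo, normalized to DMSO-only (100%) and media-only (0%) wells.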
# [7] = Quantitative High-Throughput drug screen in 47 multiple myeloma cell lines against the NCATS MIPE library collection: KMS12BM_JCRB cell viability assay (AID 1918971); further: nearly all actives have a fitted effect of over 35% in size; further: potency means the concentration at half of the fitted maximal effect
# Method in brief: (§3)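 Viability readout: CellTiter-Glo luminescence following 5 min room-temperature incubation with reagent. Prior exposure: 48 h, 37C, humidified 5% CO2, 500 cells per well.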
# [8] = Quantitative High-Throughput drug screen in 47 multiple myeloma cell lines against the NCATS MIPE library collection: KMS26_JCRB cell viability assay (AID 1918975); further: nearly all actives have a fitted effect of over 45% in size; further: potency means the concentration at half of the fitted maximal effect
# Method in brief: as §3
# [9] = Quantitative High-Throughput drug screen in 47 multiple myeloma cell lines against the NCATS MIPE library collection: MOLP8_DSMZ cell viability assay (AID 1918977); further: nearly all actives have a fitted effect of over 45% in size; further: potency means the concentration at half of the fitted maximal effect
# Method in brief: (§4)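 Viability after 48 h drug exposure was measured as ATP-dependent luminescence. Cells, 500 per well, sat at 37 °C under 5% CO2; DMSO wells set 100%, media-only wells 0%.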
# [10] = Quantitative High-Throughput drug screen in 47 multiple myeloma cell lines against the NCATS MIPE library collection: NCIH929_DSMZ cell viability assay (AID 1918978); further: nearly all actives have a fitted effect of over 35% in size; further: potency means the concentration at half of the fitted maximal effect
# Method in brief: as §4
# [11] = Quantitative High-Throughput drug screen in 47 multiple myeloma cell lines against the NCATS MIPE library collection: INA6_PLB cell viability assay (AID 1918965; further: nearly all actives have a fitted effect of over 55% in size; further: potency means the concentration at half of the fitted maximal effect)
# Method in brief: (§5)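 qHTS of the MIPE 4.0 collection: 500 myeloma cells/well, 48 h drug exposure at 37C in 5% CO2, then CellTiter-Glo for 5 min at room temperature before luminescence reading.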
# [12] = Quantitative High-Throughput drug screen in 47 multiple myeloma cell lines against the NCATS MIPE library collection: Karpas25_ECACC cell viability assay (AID 1918968; further: nearly all actives have a fitted effect of over 35% in size; further: potency means the concentration at half of the fitted maximal effect)
# Method in brief: as §1
# [13] = Quantitative High-Throughput drug screen in 47 multiple myeloma cell lines against the NCATS MIPE library collection: KMS21BM_JCRB cell viability assay (AID 1918974); details: ATP luminescence, 48 h; viability: at 45.8 µM (top of the series); further: potency means the concentration at half of the fitted maximal effect
# Method in brief: as §1
# [14] = Quantitative High-Throughput drug screen in 47 multiple myeloma cell lines against the NCATS MIPE library collection: MMM1_PLB cell viability assay (AID 1918976)
# Method in brief: as §4
# [15] = Quantitative High-Throughput drug screen in 47 multiple myeloma cell lines against the NCATS MIPE library collection: JIM1_ECACC cell viability assay (AID 1918964; further: potency means the concentration at half of the fitted maximal effect)
# Method in brief: as §1
# [16] = Quantitative High-Throughput drug screen in 47 multiple myeloma cell lines against the NCATS MIPE library collection: JJN3_DSMZ cell viability assay (AID 1918966; further: nearly all actives have a fitted effect of over 50% in size; further: potency means the concentration at half of the fitted maximal effect)
# Method in brief: as §1
# [17] = Quantitative High-Throughput drug screen in 47 multiple myeloma cell lines against the NCATS MIPE library collection: KMS12PE_JCRB cell viability assay (AID 1918972); further: nearly all actives have a fitted effect of over 30% in size; further: potency means the concentration at half of the fitted maximal effect
# Method in brief: as §5
# [18] = Quantitative High-Throughput drug screen in 47 multiple myeloma cell lines against the NCATS MIPE library collection: KMS20_JCRB cell viability assay (AID 1918973); further: nearly all actives have a fitted effect of over 45% in size; further: potency means the concentration at half of the fitted maximal effect
# Method in brief: as §1
# [19] = Quantitative High-Throughput drug screen in 47 multiple myeloma cell lines against the NCATS MIPE library collection: Karpas417_ECACC cell viability assay (AID 1918961); details: Karpas417 myeloma viability, CellTiter-Glo ATP luminescence, 48 h; viability (% of DMSO): at 45.8 µM (top of the series)
# Method in brief: as §5
SMILES,Potency [1],Potency [2],Potency [3],Potency [4],Potency [5],Potency [6],Potency [7],Potency [8],Potency [9],Potency [10],Potency [11],Potency [12],Potency [13],Potency [14],Potency [15],Potency [16],Potency [17],Potency [18],Potency [19]
Cc1noc(-c2ccc(CSCCC(=O)O)cc2)c1NC(=O)OC(C)c1ccccc1Cl (stereo not drawn),inactive,inactive,inactive,inactive,inactive,inactive,inactive,inactive,inactive,inactive,–,–,–,–,–,–,–,–,–
c1coc(CNc2ncnc3nc[nH]c23)c1,inactive,inactive,inactive,–,inactive,–,–,inactive,–,inactive,inactive,inactive,inactive,1870 nM (active),–,–,–,–,–
C=CC(=O)Nc1cccc(Nc2nc(NC3CCC(N(C)C)CC3)nc3c2ncn3C(C)C)c1 (stereo not drawn),10.5 nM (active),13.2 nM (active),372 nM (active),332 nM (active),41.8 nM (active),10.5 nM (active),469 nM (active),235 nM (active),166 nM (active),37.2 nM (active),296 nM (active),29.6 nM (active),16.6 nM (active),1050 nM (active),1 nM (active),10.5 nM (active),11.8 nM (active),93.5 nM (active),–
CCCCCN=C(N)NN=Cc1c[nH]c2ccc(OC)cc12,2960 nM (active),3320 nM (active),–,5260 nM (active),–,–,6620 nM (active),10500 nM (active),–,13200 nM (active),–,–,–,–,1480 nM (active),–,–,–,–
COc1ccc2cc([S+]([O-])Cc3ncc(C)c(OC)c3C)nc2c1,inactive,–,–,–,inactive,–,inactive,–,–,inactive,–,16600 nM (active),–,–,inactive,inactive,–,inactive,–
COc1cc2c(cc1O)CCC1C2CC[C@@]2(C)C1CC[C@@H]2O (stereo partly drawn),inactive,–,–,1320 nM (active),–,–,1180 nM (active),3720 nM (active),–,7430 nM (active),1660 nM (active),2960 nM (active),–,6620 nM (active),–,8330 nM (active),–,–,inactive
CCC(C(=O)O)C1CCC(C)C(C(C)C(O)C(C)C(=O)C(CC)C2OC3(C=CC(O)[C@@]4(CC[C@](C)(C5CC[C@@](O)(CC)C(C)O5)O4)O3)C(C)CC2C)O1 (stereo partly drawn),209 nM (active),–,14800 nM (active),1480 nM (active),8330 nM (active),743 nM (active),148 nM (active),526 nM (active),743 nM (active),10500 nM (active),1660 nM (active),7430 nM (active),–,6620 nM (active),332 nM (active),1050 nM (active),743 nM (active),–,–
Cc1ccc(-n2[nH]c(C)c(N=Nc3cccc(-c4cccc(C(=O)O)c4)c3O)c2=O)cc1C,inactive,inactive,–,–,20900 nM (active),–,23500 nM (active),–,23500 nM (active),–,23500 nM (active),–,–,20900 nM (active),13200 nM (active),–,inactive,–,–
C[C@@H]1[C@H](C)CC[C@]2(C(=O)O)CC[C@]3(C)C(=CC[C@@H]4[C@@]5(C)C[C@@H](O)[C@H](O)[C@@](C)(CO)[C@H]5CC[C@]43C)[C@@H]12,inactive,inactive,–,inactive,inactive,inactive,–,inactive,–,inactive,–,inactive,–,–,–,–,inactive,–,–
N#CNC(=NCCCCCCOc1ccc(Cl)cc1)Nc1ccncc1,46.9 nM (active),5.9 nM (active),–,–,–,1 nM (active),11.8 nM (active),7.4 nM (active),–,–,–,inactive,–,18700 nM (active),29.6 nM (active),10.5 nM (active),4.2 nM (active),8330 nM (active),–
Nc1nc(=O)n([C@H]2C[C@H](O)[C@@H](CO)O2)cc1F,inactive,7.4 nM (active),–,–,inactive,41.8 nM (active),–,inactive,–,16600 nM (active),29.6 nM (active),inactive,–,–,–,inactive,59 nM (active),–,–
COC(=O)[C@@H]1[C@H]2C[C@@H]3c4[nH]c5ccccc5c4CCN3C[C@@H]2CC[C@@H]1O,inactive,inactive,–,inactive,inactive,inactive,–,inactive,inactive,inactive,inactive,inactive,–,–,–,–,inactive,–,–
